Measurements from PubChem BioAssay (NCATS).
Results filed as inconclusive are left out. The source made the active and inactive calls. The call rests on the fitted dose curve; in most records, active means well fitted cell-killing curve with a large enough effect; inconclusive means small, poorly fitted or top-dose-only effect, or effect the other way; inactive means flat fitted curve, though single readings scatter.

Columns and labels:
Experiment in all cases: Primary qHTS to identify gynecologic anti-cancer compounds using libraries of approved drugs and bioactive compounds (AID 1345084); further: nearly all actives have a fitted effect of over 55% in size
Settings in all cases: Gynecologic cancer cell panel viability, ATPlite luminescence, 48 h; series mostly up to 57.5 µM
OV90 = tested on: OV90
Outline: (§1)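 Cells, 1,000 per well, were allowed to settle for 16 h at 37 C before compound addition. Five concentrations were tested for 48 h, and viability was read by ATPlite luminescence after 15 min at room temperature.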

PA-1 = tested on: PA-1
Outline: as §1

Tov-21-G = tested on: Tov-21-G
Outline: as §1

Tov112D = tested on: Tov112D
Outline: as §1

Measured: Potency

Nc1c(-c2ccccc2)nc(Cl)c2c(O)n[nH]c(=O)c12
inactive: OV90 | PA-1 | Tov-21-G | Tov112D

COc1cccc(OC)c1-c1cc(C(=O)N[C@@H](CC(C)C)C(=O)O)nn1-c1ccnc2cc(Cl)ccc12
inactive: OV90 | PA-1 | Tov-21-G | Tov112D

NC(=O)NCCCC(NC(=O)Cc1ccccc1)C(=O)O (centres undefined)
inactive: OV90 | PA-1 | Tov-21-G | Tov112D

COc1ccccc1Oc1c(NS(=O)(=O)c2ccc(C)cn2)nc(-c2ccncc2)nc1OC
inactive: OV90 | PA-1 | Tov-21-G | Tov112D

CC(C)[C@](O)(c1ccc2cc(OC(F)F)c(OC(F)F)cc2c1)c1cn[nH]n1
inactive: OV90 | PA-1 | Tov-21-G | Tov112D

C[C@]1(C2CCCC2)Cc2cc(OCC(=O)O)c(Cl)c(Cl)c2C1=O
inactive: OV90 | PA-1 | Tov-21-G | Tov112D

O=C(/C=C/N1C[C@@H]2C[C@@H]1CN2c1ccccn1)c1ccccc1O
inactive: OV90 | PA-1 | Tov-21-G | Tov112D

CCOC(=O)CSc1nc2c(sc3ccccc32)c(=O)n1CCCN1CCCC1
inactive: OV90 | PA-1 | Tov-21-G | Tov112D

COC(=O)C1=CO[C@@H](O[C@@H]2O[C@H](CO)[C@@H](O)[C@H](O)[C@H]2O)[C@@H]2C(C)CC(=O)[C@]12O (some centres undefined)
inactive: OV90 | PA-1 | Tov-21-G | Tov112D

Cc1ncc(Cl)cc1NCc1ccc(C(=O)NC(CC2CCCC2)C(=O)NC2CC2)s1 (centres undefined)
inactive: OV90 | PA-1 | Tov-21-G | Tov112D

C#CCCCn1cc(-c2cccc3c2N[C@@H](C)CC(=O)N3)cn1
inactive: OV90 | PA-1 | Tov-21-G | Tov112D

COc1cc(O)c2c(c1Cl)CC(C)OC2=O (centres undefined)
inactive: OV90 | PA-1 | Tov-21-G | Tov112D

CC1=CC(=O)CC(C)(C)[C@@]1(O)/C=C/C(C)O[C@@H]1O[C@H](CO)[C@@H](O)[C@H](O)[C@H]1O (some centres undefined)
inactive: OV90 | PA-1 | Tov-21-G | Tov112D

COc1cc(O)c2c(c1)C1(OC2=O)C(C)=CC(=O)C1O (centres undefined)
inactive: OV90 | PA-1 | Tov-21-G | Tov112D

COC(=O)[C@H](Cc1ccc([N+](=O)[O-])cc1)NC(=O)c1cccc2ccccc12
inactive: OV90 | PA-1 | Tov-21-G | Tov112D

OCC(O)C(c1c[nH]c2ccccc12)c1c[nH]c2ccccc12 (centres undefined)
inactive: OV90 | PA-1 | Tov-21-G | Tov112D

O=C(O)/C=C/c1ccc(O[C@@H]2O[C@H](CO)[C@@H](O)[C@H](O)[C@H]2O)cc1
inactive: OV90 | PA-1 | Tov-21-G | Tov112D

CC1(C)CCCC2(C)c3c4c(c(=O)oc(=O)c3=CCC12)=CCC1C(C)(C)CCCC41C (centres undefined)
inactive: OV90 | PA-1 | Tov-21-G | Tov112D

O=C(C[C@@H]1C(C(=O)O)=CO[C@@H](O[C@@H]2O[C@H](CO)[C@@H](O)[C@H](O)[C@H]2O)/C1=C\CO)OCCc1ccc(O)c(O)c1
inactive: OV90 | PA-1 | Tov-21-G | Tov112D

C=CC(C)(O)CCC1C(C)(O)CCC2C(C)(C)CCCC21C (centres undefined)
inactive: OV90 | PA-1 | Tov-21-G | Tov112D

C=CC(C)(O)C1CC2C3(C)CCCC(C)(C)C3C(O)C(O)C2(C)O1 (centres undefined)
inactive: OV90 | PA-1 | Tov-21-G | Tov112D

C=C(C)[C@H]1CC[C@]2(C(=O)O)CC[C@]3(C)C(CCC4[C@@]5(C)CCC(=O)C(C)(C)C5CC[C@]43C)C12 (some centres undefined)
inactive: OV90 | PA-1 | Tov-21-G | Tov112D

CC/C=C\CC1C(CC(=O)O)CCC1OC1OC(CO)C(O)C(O)C1O (centres undefined)
inactive: OV90 | PA-1 | Tov-21-G | Tov112D

COc1cc(C[C@@]2(O)CO[C@@H](c3ccc(O[C@@H]4O[C@H](CO)[C@@H](O)[C@H](O)[C@H]4O)c(OC)c3)[C@H]2CO)ccc1O
inactive: OV90 | PA-1 | Tov-21-G | Tov112D

C/C(=C\CCC(C)(C)O)CCO[C@@H]1O[C@H](CO[C@@H]2O[C@@H](C)[C@H](O)[C@@H](O)[C@H]2O)[C@@H](O)[C@H](O)[C@H]1O
inactive: OV90 | PA-1 | Tov-21-G | Tov112D

COC(=O)C1=CO[C@@H](O[C@@H]2O[C@H](CO)[C@@H](O)[C@H](O)[C@H]2O)[C@H]2[C@@H]1[C@H](O)[C@H](O)[C@]2(C)O
inactive: OV90 | PA-1 | Tov-21-G | Tov112D
